The results in this text go back to ChEMBL document CHEMBL1201862, “PubChem BioAssay data set” (2004).

In all, about 310,000 compounds went through this assay and about 1,900 (0.61%) were called active. Inconclusive results (about 8%) are left out. The calls are words filed in the database; no cut-off is given here. The full list was thinned out, with actives kept by preference.

The nature of the test: qHTS for Stage-Specific Inhibitors of Vaccinia Orthopoxvirus: mCherry Reporter Primary qHTS. The test is classed as functional. The note with it: read-out: Potency.
For `CN(C)C(=O)CCc1ccc2c3c([nH]c2c1)[C@]1(C)[C@@H](C(=O)N2CCCCC2)C[C@H](CC(=O)NCCN2CCOCC2)C(=O)N1CC3`, the AC50 is 316 µM (active). Consider `C[C@H]1O[C@@H](O[C@H]2[C@@H](O)C[C@H](O[C@H]3[C@@H](O)C[C@H](O[C@H]4CC[C@@]5(C)[C@H](CC[C@@H]6[C@@H]5CC[C@]5(C)[C@@H](C7=CC(=O)OC7)[C@@H](O)C[C@]65O)C4)O[C@@H]3C)O[C@@H]2C)C[C@H](O)[C@@H]1O` [GITOXIN], for which the AC50 was 355 µM (active). The same measure for `Cc1cccc2c1N(CCCCI)C=S2C` (stereo not drawn): 4.47 µM (active).
